Drawing on ChEMBL document CHEMBL2218924, “A broad activity screen in support of a chemogenomic map for kinase signalling research and drug discovery” (Biochem J, 2013), this text covers residual activity for seven molecules.

Test [1] addresses Serine/threonine-protein kinase MRCK beta (Homo sapiens) (UniProt Q9Y5S2). Conditions: at 1 µM.
The target is the same in test [2]. The following applies: at 10 µM.
In test [3] the target is Ribosomal protein S6 kinase alpha-5 (Homo sapiens) (UniProt O75582). Conditions: at 1 µM.
Test [4] shares this target. Conditions: at 10 µM.
Test [5] addresses Ribosomal protein S6 kinase alpha-4 (Homo sapiens) (UniProt O75676). The following applies: at 1 µM.
For test [6] the target is unchanged. The following applies: at 10 µM.
Test [7] deals with SRSF protein kinase 3 (Homo sapiens) (UniProt Q9UPE1). Conditions: at 1 µM.
Sequence of SRSF protein kinase 3 (Homo sapiens) (Q9UPE1 whole entry): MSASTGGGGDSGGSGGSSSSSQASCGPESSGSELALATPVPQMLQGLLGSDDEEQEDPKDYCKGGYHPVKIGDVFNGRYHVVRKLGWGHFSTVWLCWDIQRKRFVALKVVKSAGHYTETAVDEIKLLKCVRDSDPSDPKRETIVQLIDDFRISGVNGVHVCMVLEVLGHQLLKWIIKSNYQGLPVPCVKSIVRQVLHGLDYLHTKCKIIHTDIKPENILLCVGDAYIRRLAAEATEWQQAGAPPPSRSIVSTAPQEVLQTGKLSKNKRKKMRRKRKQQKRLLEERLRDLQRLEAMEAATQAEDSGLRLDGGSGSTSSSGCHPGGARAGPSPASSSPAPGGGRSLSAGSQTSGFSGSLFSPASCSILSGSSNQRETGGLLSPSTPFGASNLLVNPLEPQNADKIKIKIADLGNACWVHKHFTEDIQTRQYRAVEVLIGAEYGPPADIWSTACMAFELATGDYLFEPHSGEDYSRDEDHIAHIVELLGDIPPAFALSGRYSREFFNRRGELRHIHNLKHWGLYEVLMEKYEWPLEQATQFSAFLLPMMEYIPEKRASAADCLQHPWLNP
For test [8] the target is unchanged. Conditions: at 10 µM.
Test [9] has as its target T1, Serine/threonine-protein kinase 4 (Homo sapiens) (UniProt Q13043).
T1 sequence (whole entry): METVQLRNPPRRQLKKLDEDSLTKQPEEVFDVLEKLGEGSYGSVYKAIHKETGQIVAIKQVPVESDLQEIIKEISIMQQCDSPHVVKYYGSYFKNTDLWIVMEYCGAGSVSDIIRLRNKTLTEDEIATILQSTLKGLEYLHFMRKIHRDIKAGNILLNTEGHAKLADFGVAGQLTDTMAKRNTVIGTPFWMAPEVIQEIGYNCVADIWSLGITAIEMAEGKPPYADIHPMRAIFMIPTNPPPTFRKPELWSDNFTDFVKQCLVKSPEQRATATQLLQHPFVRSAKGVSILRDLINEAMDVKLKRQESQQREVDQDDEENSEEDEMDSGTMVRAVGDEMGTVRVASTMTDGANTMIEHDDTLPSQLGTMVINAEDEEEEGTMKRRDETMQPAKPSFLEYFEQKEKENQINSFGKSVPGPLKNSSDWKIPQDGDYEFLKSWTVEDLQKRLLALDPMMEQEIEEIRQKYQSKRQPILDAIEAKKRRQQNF
Conditions: at 1 µM.

In test [10] the target is T1, Serine/threonine-protein kinase 4 (Homo sapiens). The following applies: at 10 µM.
The target of test [11] is T2, Serine/threonine-protein kinase 3 (Homo sapiens) (UniProt Q13188).
T2 sequence (whole entry): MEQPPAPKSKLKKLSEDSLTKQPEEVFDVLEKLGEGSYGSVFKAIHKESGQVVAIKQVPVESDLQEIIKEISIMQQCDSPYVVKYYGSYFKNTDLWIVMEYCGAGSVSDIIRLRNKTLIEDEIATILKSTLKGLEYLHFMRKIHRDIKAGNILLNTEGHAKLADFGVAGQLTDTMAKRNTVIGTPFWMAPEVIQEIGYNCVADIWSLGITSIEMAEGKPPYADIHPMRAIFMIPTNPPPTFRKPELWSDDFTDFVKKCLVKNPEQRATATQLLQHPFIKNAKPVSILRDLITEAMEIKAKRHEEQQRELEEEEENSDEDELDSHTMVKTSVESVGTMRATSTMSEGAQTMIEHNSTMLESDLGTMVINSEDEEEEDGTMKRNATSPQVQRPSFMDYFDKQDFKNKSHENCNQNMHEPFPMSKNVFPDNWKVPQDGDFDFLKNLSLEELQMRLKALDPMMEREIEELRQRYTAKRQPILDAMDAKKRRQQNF
Conditions: at 1 µM.

Test [12] deals with T2, Serine/threonine-protein kinase 3 (Homo sapiens). Conditions: at 10 µM.
The target in test [13] is Serine/threonine-protein kinase 24 (Homo sapiens) (UniProt Q9Y6E0). Conditions: at 1 µM.
Test [14] has the same target. Conditions: at 10 µM.
Test [15] concerns the target T3, Tyrosine-protein kinase Mer (Homo sapiens) (UniProt Q12866).
T3 sequence (whole entry): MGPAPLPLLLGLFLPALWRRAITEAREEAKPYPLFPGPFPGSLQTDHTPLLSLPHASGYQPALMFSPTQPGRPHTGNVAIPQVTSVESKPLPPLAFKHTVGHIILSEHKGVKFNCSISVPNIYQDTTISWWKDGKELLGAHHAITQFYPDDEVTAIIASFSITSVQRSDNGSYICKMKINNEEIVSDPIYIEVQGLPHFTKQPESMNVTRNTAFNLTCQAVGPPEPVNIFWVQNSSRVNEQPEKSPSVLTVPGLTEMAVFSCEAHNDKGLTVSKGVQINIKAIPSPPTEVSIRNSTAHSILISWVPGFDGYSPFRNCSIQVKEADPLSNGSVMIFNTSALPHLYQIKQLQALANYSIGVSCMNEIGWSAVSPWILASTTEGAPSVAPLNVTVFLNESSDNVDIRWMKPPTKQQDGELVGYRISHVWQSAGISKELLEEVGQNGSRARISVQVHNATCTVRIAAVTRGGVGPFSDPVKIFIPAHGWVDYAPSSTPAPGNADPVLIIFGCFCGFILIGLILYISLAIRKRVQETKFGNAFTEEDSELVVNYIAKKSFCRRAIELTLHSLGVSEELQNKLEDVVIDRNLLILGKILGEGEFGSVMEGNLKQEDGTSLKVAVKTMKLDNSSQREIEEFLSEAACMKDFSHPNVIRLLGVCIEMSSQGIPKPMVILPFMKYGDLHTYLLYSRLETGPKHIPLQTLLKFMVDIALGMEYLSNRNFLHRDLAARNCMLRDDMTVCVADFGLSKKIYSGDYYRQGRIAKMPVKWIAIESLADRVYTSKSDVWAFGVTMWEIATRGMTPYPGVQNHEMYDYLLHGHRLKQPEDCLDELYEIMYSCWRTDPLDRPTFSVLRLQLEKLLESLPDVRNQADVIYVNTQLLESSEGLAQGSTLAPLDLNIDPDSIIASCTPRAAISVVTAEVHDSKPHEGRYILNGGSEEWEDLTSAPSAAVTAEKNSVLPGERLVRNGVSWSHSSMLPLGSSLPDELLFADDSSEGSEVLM
Conditions: at 1 µM.

Test [16] concerns the target T3, Tyrosine-protein kinase Mer (Homo sapiens). The following applies: at 10 µM.
For test [17], the target named is Hepatocyte growth factor receptor (Homo sapiens) (UniProt P08581). Conditions: at 1 µM.
Sequence of Hepatocyte growth factor receptor (Homo sapiens) (P08581 whole entry): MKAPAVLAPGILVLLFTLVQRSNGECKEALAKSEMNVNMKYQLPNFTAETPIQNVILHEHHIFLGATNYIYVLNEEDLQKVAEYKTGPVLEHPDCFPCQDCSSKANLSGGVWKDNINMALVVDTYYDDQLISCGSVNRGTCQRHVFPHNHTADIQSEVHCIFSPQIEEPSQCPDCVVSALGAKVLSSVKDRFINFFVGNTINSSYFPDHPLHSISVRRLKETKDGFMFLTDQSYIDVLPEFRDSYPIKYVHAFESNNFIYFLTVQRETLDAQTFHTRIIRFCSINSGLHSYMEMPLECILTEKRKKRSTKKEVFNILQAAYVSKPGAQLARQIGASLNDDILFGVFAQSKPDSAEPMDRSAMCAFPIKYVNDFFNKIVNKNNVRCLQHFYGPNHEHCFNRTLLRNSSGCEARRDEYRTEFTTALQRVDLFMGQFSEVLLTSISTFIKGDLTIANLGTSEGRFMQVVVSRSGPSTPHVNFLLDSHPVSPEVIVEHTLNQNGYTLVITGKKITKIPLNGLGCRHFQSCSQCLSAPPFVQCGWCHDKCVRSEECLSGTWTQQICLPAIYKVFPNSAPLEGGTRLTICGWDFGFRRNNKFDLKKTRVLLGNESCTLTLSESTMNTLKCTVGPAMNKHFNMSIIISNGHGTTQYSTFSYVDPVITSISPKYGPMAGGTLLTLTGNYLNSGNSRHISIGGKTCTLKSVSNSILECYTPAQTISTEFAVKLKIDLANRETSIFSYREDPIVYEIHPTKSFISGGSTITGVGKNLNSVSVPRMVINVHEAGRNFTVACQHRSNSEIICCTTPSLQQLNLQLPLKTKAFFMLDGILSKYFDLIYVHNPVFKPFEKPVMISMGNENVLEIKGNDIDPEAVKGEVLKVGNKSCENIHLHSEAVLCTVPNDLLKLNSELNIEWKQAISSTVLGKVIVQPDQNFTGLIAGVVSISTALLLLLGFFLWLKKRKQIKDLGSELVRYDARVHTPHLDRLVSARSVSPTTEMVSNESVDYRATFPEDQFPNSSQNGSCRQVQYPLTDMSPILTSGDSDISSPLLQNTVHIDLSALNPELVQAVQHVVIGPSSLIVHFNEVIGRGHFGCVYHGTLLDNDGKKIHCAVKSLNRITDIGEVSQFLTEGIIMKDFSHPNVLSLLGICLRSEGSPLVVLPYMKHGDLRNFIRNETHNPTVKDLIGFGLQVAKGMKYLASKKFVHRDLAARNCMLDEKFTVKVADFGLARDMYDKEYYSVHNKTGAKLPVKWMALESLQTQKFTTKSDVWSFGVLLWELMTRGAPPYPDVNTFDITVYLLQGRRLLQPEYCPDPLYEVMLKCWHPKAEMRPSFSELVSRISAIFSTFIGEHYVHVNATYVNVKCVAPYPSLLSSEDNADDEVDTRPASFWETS
Test [18] shares this target. The following applies: at 10 µM.
Test [19] deals with MAP kinase-interacting serine/threonine-protein kinase 2 (Homo sapiens) (UniProt Q9HBH9). Conditions: at 1 µM.
Sequence of MAP kinase-interacting serine/threonine-protein kinase 2 (Homo sapiens) (Q9HBH9 whole entry, looked up): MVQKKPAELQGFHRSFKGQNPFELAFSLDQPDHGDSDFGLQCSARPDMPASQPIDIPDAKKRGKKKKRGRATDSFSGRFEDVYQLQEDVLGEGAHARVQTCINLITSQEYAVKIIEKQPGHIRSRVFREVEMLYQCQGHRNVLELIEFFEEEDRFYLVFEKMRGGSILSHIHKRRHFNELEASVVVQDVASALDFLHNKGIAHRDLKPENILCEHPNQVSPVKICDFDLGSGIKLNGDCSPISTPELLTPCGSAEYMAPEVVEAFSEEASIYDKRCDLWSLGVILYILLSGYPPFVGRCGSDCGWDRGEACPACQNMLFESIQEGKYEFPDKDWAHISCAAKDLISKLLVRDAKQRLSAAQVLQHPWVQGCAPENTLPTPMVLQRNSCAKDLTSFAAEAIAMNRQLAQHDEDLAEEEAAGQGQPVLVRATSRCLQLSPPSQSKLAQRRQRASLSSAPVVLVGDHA
Test [20] shares this target. The following applies: at 10 µM.

Sequence of Serine/threonine-protein kinase MRCK beta (Homo sapiens) (Q9Y5S2 whole entry): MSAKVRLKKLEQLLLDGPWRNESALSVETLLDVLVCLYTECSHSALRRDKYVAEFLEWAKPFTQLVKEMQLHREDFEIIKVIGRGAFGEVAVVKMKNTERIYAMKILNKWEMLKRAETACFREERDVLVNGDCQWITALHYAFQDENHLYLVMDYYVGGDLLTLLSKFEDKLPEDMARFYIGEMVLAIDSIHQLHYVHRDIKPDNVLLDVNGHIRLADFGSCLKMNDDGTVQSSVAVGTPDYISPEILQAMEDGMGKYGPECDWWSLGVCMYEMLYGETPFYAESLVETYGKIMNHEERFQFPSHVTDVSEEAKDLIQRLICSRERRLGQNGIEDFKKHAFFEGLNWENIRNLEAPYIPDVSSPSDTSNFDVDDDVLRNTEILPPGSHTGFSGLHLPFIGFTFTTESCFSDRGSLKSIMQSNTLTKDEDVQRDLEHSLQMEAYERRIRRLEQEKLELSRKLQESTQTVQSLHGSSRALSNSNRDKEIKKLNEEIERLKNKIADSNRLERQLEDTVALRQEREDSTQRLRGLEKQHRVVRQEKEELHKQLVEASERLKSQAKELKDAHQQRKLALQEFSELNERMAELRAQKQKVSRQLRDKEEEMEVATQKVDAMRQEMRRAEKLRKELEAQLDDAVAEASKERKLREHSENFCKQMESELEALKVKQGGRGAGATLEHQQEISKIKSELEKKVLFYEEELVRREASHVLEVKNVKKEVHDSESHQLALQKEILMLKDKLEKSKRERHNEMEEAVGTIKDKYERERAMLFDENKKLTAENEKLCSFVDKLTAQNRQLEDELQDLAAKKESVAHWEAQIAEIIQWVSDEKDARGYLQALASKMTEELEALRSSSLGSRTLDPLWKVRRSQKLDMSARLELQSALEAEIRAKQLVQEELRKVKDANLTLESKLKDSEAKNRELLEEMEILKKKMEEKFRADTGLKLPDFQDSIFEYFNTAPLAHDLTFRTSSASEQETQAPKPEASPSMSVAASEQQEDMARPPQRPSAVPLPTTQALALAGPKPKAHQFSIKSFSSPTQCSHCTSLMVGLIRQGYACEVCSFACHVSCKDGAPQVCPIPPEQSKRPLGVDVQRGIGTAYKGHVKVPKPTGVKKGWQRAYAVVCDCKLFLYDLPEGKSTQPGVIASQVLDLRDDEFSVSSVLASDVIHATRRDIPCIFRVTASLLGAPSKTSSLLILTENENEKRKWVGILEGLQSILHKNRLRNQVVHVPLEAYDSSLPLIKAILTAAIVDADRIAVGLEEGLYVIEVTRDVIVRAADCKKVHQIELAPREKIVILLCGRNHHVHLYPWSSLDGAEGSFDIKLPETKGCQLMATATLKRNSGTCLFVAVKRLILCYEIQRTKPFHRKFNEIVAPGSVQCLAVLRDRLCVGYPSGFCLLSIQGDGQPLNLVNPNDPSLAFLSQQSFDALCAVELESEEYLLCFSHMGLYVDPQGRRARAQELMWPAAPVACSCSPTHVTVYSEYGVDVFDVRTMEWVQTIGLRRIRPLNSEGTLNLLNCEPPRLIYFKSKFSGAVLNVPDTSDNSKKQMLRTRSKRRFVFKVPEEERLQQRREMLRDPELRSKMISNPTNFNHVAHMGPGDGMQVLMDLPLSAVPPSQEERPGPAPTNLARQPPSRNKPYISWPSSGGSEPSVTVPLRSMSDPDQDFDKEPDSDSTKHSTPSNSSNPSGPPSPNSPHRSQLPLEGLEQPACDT
Sequence of Ribosomal protein S6 kinase alpha-4 (Homo sapiens) (O75676 whole entry, looked up): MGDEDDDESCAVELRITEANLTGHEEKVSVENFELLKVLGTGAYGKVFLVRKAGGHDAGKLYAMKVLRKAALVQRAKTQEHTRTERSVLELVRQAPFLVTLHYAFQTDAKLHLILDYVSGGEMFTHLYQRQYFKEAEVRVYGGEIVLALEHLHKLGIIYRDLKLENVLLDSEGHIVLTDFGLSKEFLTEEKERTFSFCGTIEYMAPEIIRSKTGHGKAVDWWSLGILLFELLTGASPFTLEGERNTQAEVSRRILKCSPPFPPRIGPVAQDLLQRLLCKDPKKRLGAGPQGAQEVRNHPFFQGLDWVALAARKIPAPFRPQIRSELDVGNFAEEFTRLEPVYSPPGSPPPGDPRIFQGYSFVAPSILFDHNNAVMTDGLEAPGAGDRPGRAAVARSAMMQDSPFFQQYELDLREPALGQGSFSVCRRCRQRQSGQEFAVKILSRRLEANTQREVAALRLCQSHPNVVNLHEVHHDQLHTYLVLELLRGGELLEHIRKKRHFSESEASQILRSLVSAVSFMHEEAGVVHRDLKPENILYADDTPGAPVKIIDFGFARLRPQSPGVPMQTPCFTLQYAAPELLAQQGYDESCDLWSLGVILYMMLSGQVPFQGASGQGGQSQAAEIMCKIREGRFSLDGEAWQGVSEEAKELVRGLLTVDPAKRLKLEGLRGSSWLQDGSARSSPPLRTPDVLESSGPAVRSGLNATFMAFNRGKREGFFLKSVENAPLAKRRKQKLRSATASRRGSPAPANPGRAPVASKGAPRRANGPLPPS

A word on the residual activity: it is the signal under treatment as a percentage of the control signal. On to `O=C1c2ccccc2-[n+]2ccc3c([nH]c4ccccc43)c21`, for which the residual activity was found to be 90% in test [1]; 85% in test [2]; 104% in test [3]; 110% in test [4]; 97% in [5]; 90% in test [6]. Further, the residual activity in test [7] is 106%; in test [8], 99%; in [9], 108%; in test [10], 94%; in test [11] it was 101%; in [12] it was 100%. The residual activity is 71% in test [13]; 70% in test [14]; 95% in test [15]; 97% in test [16]; 112% in test [17]; 86% in test [18]. The residual activity in test [19] worked out at 55%; in [20], 42%.

For the molecule `Cn1nc2c3c(cccc31)C(=O)c1ccccc1-2`, the residual activity in test [1] was determined as 92%; in [2], 85%; in [3] it was 99%; in [4] it was 83%; in test [5], 93%; in test [6], 79%. Further, the residual activity in test [7] came to 98%; in test [8], 97%; in test [9] it was 72%; in test [10] it was 72%; in test [11], 97%; in [13] it was 74%. Moreover, the residual activity in test [14] came out at 69%; in test [15], 53%; in test [16] it was 21%; in test [18], 84%; in test [19], 81%; in test [20], 72%.

With `c1ccc(-c2n[nH]c3c2oc2ccccc23)cc1`, the residual activity in [1] was determined as 98%; in test [2] it was 115%; in [4], 74%; in test [5], 95%; in test [6] it was 70%; in test [9], 88%. Besides, the residual activity came out at 58% in [10]; 66% in test [13]; 67% in [14]; 95% in test [15]; 70% in test [16]; 87% in [17]. Besides, the residual activity was 70% in test [18], 80% in test [19] and 24% in test [20].

As to `CCN(CC)C(=O)c1ccc(Nc2nc(OCC3CCCCC3)c3nc[nH]c3n2)cc1`, the residual activity in test [2] was found to be 34%; in [3], 100%; in test [4] it was 69%; in test [5] it was 64%; in [6], 23%; in [7], 66%. Also, the residual activity in [8] came out at 15%; in test [9], 36%; in test [10], 5%; in [11] it was 66%; in test [12], 7%; in test [13] it was 63%. The residual activity in test [14] was determined as 16%; in test [15], 15%; in [16], 0%; in test [17], 45%; in test [18], 9%; in test [20] it was 44%.

Take `Cc1cc(Nc2nc(-c3ccccc3)nc3ccccc23)n[nH]1`: the residual activity in test [1] worked out at 96%; in test [2] it was 99%; in test [3], 72%; in test [4], 39%; in [5] it was 59%; in test [6] it was 14%. The residual activity worked out at 46% in [7]; 16% in test [8]; 48% in test [9]; 6% in [10]; 55% in test [11]; 11% in [12]. Further, the residual activity in test [13] was determined as 59%; in [14] it was 10%; in [15], 19%; in test [16], 1%; in [17], 94%; in test [18] it was 65%. Besides, in test [20], the residual activity is 61%.

With `COc1cc2ncc(-c3ccccc3)nc2cc1OC`, the residual activity came to 98% in test [1]; 79% in test [2]; 83% in [5]; 88% in [6]; 134% in [7]; 92% in [8]. The residual activity in test [12] is 100%; in test [13] it was 65%; in test [14] it was 71%; in test [16], 62%; in test [17], 92%; in [18], 68%.

As to `Cc1nc(-c2ccccc2)c(-c2ccncc2)o1`, the residual activity in test [1] was determined as 105%; in [2], 96%; in test [3] it was 99%; in [4] it was 94%; in test [5], 103%; in [6], 77%. Also, the residual activity is 112% in [7]; 99% in [8]; 110% in [10]; 102% in test [11]; 96% in test [12]; 101% in test [13]. The residual activity in test [14] amounted to 100%; in test [15], 99%; in [16] it was 88%; in test [17], 128%; in test [18], 94%; in test [19], 106%. Further, the residual activity in test [20] worked out at 77%.
